Source: the supplement of paper PMC8728848
The sample as a whole holds a higher share of the strongest signals than the screen did.

Columns and labels:
Experiment in all cases: glycan array binding signal (z-score within array); higher = stronger binding
Conditions in all cases: glycan notation: IUPAC condensed, linker removed
[1] = biological target: Fuc(a1-2)Gal(b1-3)GalNAc(a1-3)[Fuc(a1-2)]Gal(b1-4)Glc
Summary of the method: (§1)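 Negative Z-scores can be read as non-binding. The Z-score is calculated within each array and then averaged across arrays of one protein sequence at different concentrations or buffers and across linkers. Arrays, 3228 in all, were curated from the Consortium for Functional Glycomics database and kept only where the protein sequence was available.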

[2] = biological target: Fuc(a1-2)Gal(b1-3)GlcNAc(b1-3)Gal(b1-4)Glc
Summary of the method: as §1

Fuc(a1-2)Gal(b1-4)Glc6S = biological target: Fuc(a1-2)Gal(b1-4)Glc6S
Summary of the method: as §1

[3] = biological target: Fuc(a1-2)[Gal(a1-3)]Gal(b1-4)[Fuc(a1-3)]GlcNAc
Summary of the method: as §1

[4] = biological target: Fuc(a1-2)[GalNAc(a1-3)]Gal
Summary of the method: as §1

[5] = biological target: Fuc(a1-2)[GalNAc(a1-3)]Gal(b1-4)GlcNAc(b1-3)Gal(b1-4)GlcNAc(b1-3)Gal(b1-4)GlcNAc
Summary of the method: as §1

[6] = biological target: Fuc(a1-3)[Gal(b1-4)]GlcNAc(b1-3)GalNAc
Summary of the method: as §1

[7] = biological target: Fuc(a1-3)[Gal3S(b1-4)]GlcNAc
Summary of the method: as §1

[8] = biological target: Gal(b1-3)GalNAc(a1-3)[Fuc(a1-2)]Gal(b1-4)Glc
Summary of the method: as §1

[9] = biological target: Gal(b1-3)GlcNAc(b1-6)Gal(b1-4)GlcNAc
Summary of the method: as §1

Gal(b1-4)GlcNAc = biological target: Gal(b1-4)GlcNAc
Summary of the method: as §1

[10] = biological target: Gal(b1-4)GlcNAc(b1-2)Man(a1-3)[Gal(b1-4)GlcNAc(b1-2)Man(a1-6)]Man(b1-4)GlcNAc(b1-4)GlcNAc
Summary of the method: as §1

[11] = biological target: Gal(b1-4)GlcNAc(b1-3)Gal(b1-3)GlcNAc
Summary of the method: as §1

[12] = biological target: Gal(b1-4)GlcNAc(b1-3)Gal(b1-4)[Fuc(a1-3)]GlcNAc(b1-3)Gal(b1-4)[Fuc(a1-3)]GlcNAc
Summary of the method: as §1

Gal6S(b1-4)GlcNAc6S = biological target: Gal6S(b1-4)GlcNAc6S
Summary of the method: as §1

GalNAc(b1-3)Gal = biological target: GalNAc(b1-3)Gal
Summary of the method: as §1

Glc(a1-4)Glc = biological target: Glc(a1-4)Glc
Summary of the method: as §1

GlcA(b1-3)GlcNAc = biological target: GlcA(b1-3)GlcNAc
Summary of the method: as §1

[13] = biological target: GlcNAc(b1-2)Man(a1-3)[GlcNAc(b1-2)Man(a1-6)]Man(b1-4)GlcNAc(b1-4)GlcNAc
Summary of the method: as §1

[14] = biological target: GlcNAc(b1-2)[GlcNAc(b1-4)]Man(a1-3)[GlcNAc(b1-2)Man(a1-6)]Man(b1-4)GlcNAc(b1-4)GlcNAc
Summary of the method: as §1

[15] = biological target: GlcNAc(b1-3)[GlcNAc(b1-4)][GlcNAc(b1-6)]GlcNAc
Summary of the method: as §1

[16] = biological target: GlcNAc(b1-3)[GlcNAc(b1-6)]Gal(b1-4)GlcNAc
Summary of the method: as §1

[17] = biological target: GlcNAc(b1-4)[GlcNAc(b1-6)]GalNAc
Summary of the method: as §1

[18] = biological target: Neu5Ac(a2-3)Gal(b1-3)GalNAc6S
Summary of the method: as §1

[19] = biological target: Neu5Ac(a2-3)Gal(b1-3)GlcNAc6S
Summary of the method: as §1

[20] = biological target: Neu5Ac(a2-3)Gal(b1-3)[Fuc(a1-4)]GlcNAc(b1-3)Gal(b1-3)[Fuc(a1-4)]GlcNAc
Summary of the method: as §1

[21] = biological target: Neu5Ac(a2-3)Gal(b1-3)[Neu5Ac(a2-6)]GalNAc
Summary of the method: as §1

[22] = biological target: Neu5Ac(a2-3)Gal(b1-4)GlcNAc(b1-3)Gal(b1-4)[Fuc(a1-3)]GlcNAc
Summary of the method: as §1

Neu5Ac(a2-6)Gal(b1-4)Glc = biological target: Neu5Ac(a2-6)Gal(b1-4)Glc
Summary of the method: as §1

[23] = biological target: Neu5Ac(a2-6)GlcNAc(b1-4)GlcNAc
Summary of the method: as §1

B1: SSL (Salmo salar) (protein)
chain: TGAKGAEEGVVPAETRNQCPTGWFQFGSRCFMFVETARSWPLAERHCVSLGANLASVHSSADDQFLQAIAGCKTGAFSTTWIGGFDAVQDRLWFWSDGSEFDYQNWAKGEPNNSGGREPCIVINWGDEYRWNDIKCGNSFPSVCSKRICEIQKN
glycan array binding signal (z-score) [1]: -0.152 | glycan array binding signal (z-score) [2]: -0.096 | glycan array binding signal (z-score) (Fuc(a1-2)Gal(b1-4)Glc6S): -0.137 | glycan array binding signal (z-score) [3]: -0.154 | glycan array binding signal (z-score) [4]: -0.165 | glycan array binding signal (z-score) [5]: -0.178 | glycan array binding signal (z-score) [6]: -0.124 | glycan array binding signal (z-score) [7]: -0.17 | glycan array binding signal (z-score) [8]: -0.165 | glycan array binding signal (z-score) [9]: -0.163 | glycan array binding signal (z-score) (Gal(b1-4)GlcNAc): -0.154 | glycan array binding signal (z-score) [10]: -0.167 | glycan array binding signal (z-score) [11]: -0.174 | glycan array binding signal (z-score) [12]: -0.175 | glycan array binding signal (z-score) (Gal6S(b1-4)GlcNAc6S): -0.162 | glycan array binding signal (z-score) (GalNAc(b1-3)Gal): -0.143 | glycan array binding signal (z-score) (Glc(a1-4)Glc): 2.63 | glycan array binding signal (z-score) (GlcA(b1-3)GlcNAc): 4.35 | glycan array binding signal (z-score) [13]: 3.12 | glycan array binding signal (z-score) [14]: 6.65 | glycan array binding signal (z-score) [15]: 11.7 | glycan array binding signal (z-score) [16]: 6.68 | glycan array binding signal (z-score) [17]: 8.49 | glycan array binding signal (z-score) [18]: -0.18 | glycan array binding signal (z-score) [19]: -0.167 | glycan array binding signal (z-score) [20]: -0.086 | glycan array binding signal (z-score) [21]: -0.153 | glycan array binding signal (z-score) [22]: -0.179 | glycan array binding signal (z-score) (Neu5Ac(a2-6)Gal(b1-4)Glc): -0.158 | glycan array binding signal (z-score) [23]: 0.202
